Bioassay records from PubChem.
sPLA2-III inh: Inhibits HGIII-sPLA2 liposome hydrolysis, primary screen | inhibition, % at 12.2 µM | Q9NZ20 | actives 0.56% (n = 370,000) | QFRET BODIPY PC-A2 liposome hydrolysis, fluorescence;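 active = inhibition above mean plus 3 SD of compounds lying within the high and low control bounds, cut at about 19% in these data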
ADAM17 inh: ADAM17 inhibition, QFRET primary screen; P78536; recombinant ADAM17, EDANS/DABCYL FRET peptide cleavage; inhibition, % at 6.95 µM; actives 0.83% (n = 370,000); AID 720648;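 active = inhibition above the mean of compounds lying between control limits plus 3 SD, set per campaign, cut at about 8.5% in these data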
PLCb3 inh: inhibitors of human phospholipase C beta3 | Q01970 | Purified PLC-beta3, fluorogenic substrate, fluorescence | inhibition, % at 12.2 µM | actives 0.18% (n = 370,000); in the data active = inhibition above about 11%
proKLK7 act: proKLK7 (human) activation, primary screen. P49862. purified proKLK7, EDANS-DABCYL substrate fluorescence; 100% is mature enzyme control, 0% vehicle. activation, % at 7 µM. actives 0.9% (n = 370,000). AID 652039;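 active = activation above the mean of all tested compounds plus 3 SD, computed per campaign excluding outliers beyond control limits, cut at about 13% in these data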
Target sequence (P49862 whole entry, looked up): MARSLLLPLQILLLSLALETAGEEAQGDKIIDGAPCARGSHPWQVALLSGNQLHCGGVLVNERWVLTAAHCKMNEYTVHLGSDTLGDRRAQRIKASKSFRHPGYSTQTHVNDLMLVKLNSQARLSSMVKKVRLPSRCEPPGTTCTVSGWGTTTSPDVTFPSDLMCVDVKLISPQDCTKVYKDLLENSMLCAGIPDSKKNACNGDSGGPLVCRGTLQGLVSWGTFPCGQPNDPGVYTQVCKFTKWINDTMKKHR
ADAM10 inh: inhibitors of human ADAM10 | actives 0.62% (n = 370,000) | inhibition, % at 7 µM | recombinant ADAM10, EDANS/DABCYL FRET peptide cleavage, 3 h | O14672;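 active = inhibition above a per-campaign cutoff equal to the mean of compounds falling between control-based bounds plus 3 SD, cut at about 20% in these data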
PLCg1 inh: inhibitors of human phospholipase C gamma1. P19174. purified PLC-gamma1, fluorogenic substrate, fluorescence. inhibition, % at 12.2 µM. actives 0.84% (n = 370,000); in the data active = inhibition above about 9.5%
Hits are given with their value; n = inactive. Compounds with a hit are over-represented: about 3.4% of the library has one in this group of screens.

SMILES | sPLA2-III inh | ADAM17 inh | PLCb3 inh | proKLK7 act | ADAM10 inh | PLCg1 inh
COc1cc(OC)c(/C=N/NC(=O)COc2cccc3cccnc23)c(OC)c1 | n | n | n | n | n | n
COc1ccccc1C(=O)NC(=S)/C=C1/N(C)c2ccccc2C1(C)C | 20.1 | n | n | n | n | n
C[C@@H]1COc2cc(N3CCN(Cc4ccccc4F)CC3)ccc2S(=O)(=O)N1 | n | n | n | n | n | 9.8
COc1ccc(/C=N\NC(=O)c2cc(O)c(O)c(O)c2)cc1COc1ccc(C(=O)OCC(C)C)cc1 | 25.1 | n | n | n | n | n
CC1=NN(c2cccc(C(=O)O)c2)C(=O)/C1=C\C=C\c1ccco1 | n | n | n | n | n | 23.4
CC(=C/C(=O)O)/C(=C\c1ccc(Br)o1)C(=O)O | n | n | n | n | n | n
CC1(C)CC2CC(C)(CN2S(=O)(=O)c2ccc(C(=O)Nc3cccc(S(=O)(=O)N4CCOCC4)c3)cc2)C1 (stereo not drawn) | n | 20.0 | n | n | 26.3 | n
C[C@@H]1CCC(=O)N(C[C@@H](C)CSc2ccccc2)CC1 | n | n | n | n | n | 10.9
COc1ccc2c(c1)C(O)C(CO)C(C(=O)O)C2 (stereo not drawn) | n | n | n | n | n | n
CCOC(=O)Cn1nnc(-c2ccc([N+](=O)[O-])cc2)n1 | n | n | n | n | n | 9.6
CCOC(=O)c1csc(NC(=O)CN2CCN(C)CC2)n1 | n | n | n | n | n | n
COc1ccc(OC)c(S(=O)(=O)CC(O)CS(=O)(=O)c2ccccc2)c1 (stereo not drawn) | n | n | n | n | n | n
CCOC(=O)c1cccc(NS(=O)(=O)c2cnc[nH]2)c1 | n | n | n | n | n | n
Fc1ccc(CN2CCN(C(c3ccccc3)c3ccccc3)CC2)cc1 | n | n | n | n | n | n
CNS(=O)(=O)c1ccc(C(=O)NCC(=O)NCC2COc3ccccc3O2)cc1 (stereo not drawn) | n | n | n | n | n | n
O=C(OCc1cn([C@@H]2C[C@H](c3ccccc3)N(Cc3cccs3)C[C@H]2O)nn1)c1ccccc1 | n | n | n | n | n | n
O=C(CCC1CCCN(Cc2ccncc2)C1)NCc1ccc(F)c(F)c1 (stereo not drawn) | n | n | n | n | n | n
Cn1ccc2c(-c3ccc4c(c3)OCCO4)cc3c(c21)C1CCC3C1 (stereo not drawn) | n | n | n | n | n | n
COc1ccc(-c2cc(C(=O)Nc3cc(Br)ccc3O)no2)cc1 | n | n | n | n | n | n
COc1ccc(/C=C/C(=O)NC(=S)NNC(=O)Cc2cccs2)cc1OC | n | n | n | n | n | n
CC(=O)Nc1ccc(C(=O)COC(=O)C2CCCCC2)c(F)c1 | n | n | n | n | n | n
CC(=O)OCCn1c(=O)c2cc3c(=O)n(CCOC(C)=O)c(=O)c3cc2c1=O | n | n | n | n | n | 9.9
Cc1ccc2nc(NNC(=O)c3ccc(S(=O)(=O)N4CCc5ccccc5C4)cc3)sc2c1 | 32.6 | n | n | n | n | n
COc1ccc(CN=Cc2c(O)[nH]c3ccccc23)cc1 | n | n | n | n | n | 10.0
CCN1/C(=C/c2ccc3ccccc3[n+]2CC)C=Cc2ccccc21 | 32.6 | n | n | n | n | n
SMILES | sPLA2-III inh | ADAM17 inh | PLCb3 inh | proKLK7 act | ADAM10 inh | PLCg1 inh
COc1ccc(OC)c(N(CC(=O)NCCSC2CCCCC2)S(=O)(=O)c2ccccc2)c1 | n | n | n | n | n | n
CNc1ccc(C(=O)OCC(=O)NC(=O)NC2CCCC2)cc1[N+](=O)[O-] | n | n | n | n | n | 12.7
C#CCOCCOCCOCCNc1nc(N2CCOCC2)nc(N2CCN(C(=O)[C@H]([C@@H](C)CC)n3cc(CCCN=C(N)N)nn3)CC2)n1 | n | n | n | n | n | 10.0
C=CCN1C(=O)/C(=C/c2ccc(O)c(OC)c2)S/C1=N/c1nccs1 | n | n | n | n | 21.7 | n
COc1cccc2cc(C(=O)c3ccccc3)oc12 | n | n | n | n | n | n
CCn1c(SCC(=O)Nc2nc(-c3ccc(C)cc3)cs2)nnc1-c1ccccc1O | n | 14.8 | n | n | n | n
Cc1ccc(NC2CCCN(C(=O)CCN3CCCCO3)C2)cc1C (stereo not drawn) | n | n | n | n | n | 11.9
O=C(CN1CCN(c2ccc(F)cc2)CC1)Nc1ccccc1Br | n | n | n | n | n | 17.0
Cc1cc(C)c2nc(NNC(=O)c3ccc(S(=O)(=O)N4CC(C)CC(C)C4)cc3)sc2c1 (stereo not drawn) | 40.6 | n | n | n | n | n
Cc1nn(-c2cccc(Cl)c2)c2c1C(c1ccncc1)C(C#N)=C(N)O2 (stereo not drawn) | n | n | n | n | n | n
Cc1cccc(C)c1N(CC(=O)NCc1ccco1)C(=O)CNS(=O)(=O)c1ccc(F)cc1 | n | n | n | n | n | n
S=C(Nc1ccc(Oc2ccccc2)cc1)NC1CCCCCC1 | n | 9.5 | n | n | n | n
COc1ccc(NC(=O)c2cc(=O)[nH]c3ccccc23)cc1 | n | n | n | n | n | n
N#Cc1ccccc1NC(=O)C1SC(=Nc2ccccc2)C(C(=O)Nc2ccc(Cl)cc2)=C1N (stereo not drawn) | n | 16.4 | n | n | 37.1 | n
CC(C)C[C@H](NC(=O)c1[nH]cnc1C(=O)N[C@@H](Cc1ccccc1)C(=O)OC(C)(C)C)C(=O)OCc1ccccc1 | n | n | n | n | n | n
CN(CCCN1CCOCC1)C(=O)c1cc(COc2cccc(C(F)(F)F)c2)on1 | n | n | n | n | n | n
O=C(Nc1cc(Sc2ccccn2)cc([N+](=O)[O-])c1)c1cccc(F)c1 | n | 11.3 | n | n | n | n
N#CC1(Nc2ccc(-c3ccc(NC4(C#N)CCCC4)cc3)cc2)CCCC1 | n | 18.5 | n | n | 21.8 | n
CCCCC[C@@H](C)N1C[C@H](COCc2ccccc2)Oc2cc(N3CCC[C@H]3CO)ccc2S1(=O)=O | n | n | n | n | n | n
CCc1c2c(nc3ccc(OC(=O)N4CCC(N5CCCCC5)CC4)cc13)-c1cc3c(c(=O)n1C2)COC(=O)[C@]3(O)CC | n | n | n | 63.0 | n | n
COc1ccc(C(C(=O)NC(C)(C)C)N(C(=O)CCC(=O)Nc2cc(C)on2)c2ccccc2F)cc1 (stereo not drawn) | n | n | n | n | n | n
Cc1cc([N+](=O)[O-])nn1CCCC(=O)Nc1c(C)n(C)n(-c2ccccc2)c1=O | n | n | n | n | n | n
COc1cc(CN2CCN(c3ncc(Cc4ccccc4)cn3)CC2)cc(OC)c1 | n | n | n | n | n | n
CCN(CC)c1ccc2cc(NC(=O)CCC(=O)O)c(=O)oc2c1 | n | n | n | 78.0 | n | n
